Molecules are shown by their SMILES. This is part of a sample that, as a whole, favours compounds with a hit. Of some 83,000 tested, about 20% had one in any assay.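 Single-dose data. Exposure time 48 hours. Values below 10 considered active.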 A number with no mark means an inactive call. Activity calls are given as the source filed them.

Some test systems named below: RPMI-8226 leukemia; OVCAR-8 ovarian; OVCAR-5 ovarian; OVCAR-4 ovarian; SK-OV-3 ovarian; IGROV1 ovarian; OVCAR-3 ovarian; HS 578T breast; NCI/ADR-RES ovarian.
What all share (assay): NCI-60 one-dose screen, 48 h (100 = growth as untreated, 0 = no growth, -100 = all killed)
What all share (settings): 10 µM unless noted

In the case of `Nc1nnc2cc(Cl)ccc2n1`, the growth is 68.9% in the experiment with RPMI-8226 leukemia; 105% in the experiment on OVCAR-8 ovarian; 105% with OVCAR-5 ovarian; 111% in the experiment with OVCAR-4 ovarian; 96.5% with SK-OV-3 ovarian; 96.3% with IGROV1 ovarian. Besides, the growth is 145% with OVCAR-3 ovarian, 86.4% in the experiment on HS 578T breast and 96.3% in the experiment with NCI/ADR-RES ovarian.

Consider `Cn1c2c(Cl)c(Cl)ccc2c2cc(N)[nH]c(=O)c21`, for which the growth with RPMI-8226 leukemia was 94.9%; in the experiment on OVCAR-8 ovarian it was 73.7%; in the experiment on OVCAR-5 ovarian, 66.2%; in the experiment on OVCAR-4 ovarian, 87.2%; with SK-OV-3 ovarian it was 92.2%; in the experiment on IGROV1 ovarian, 54.7%. Also, the growth with OVCAR-3 ovarian was 86.2%; in the experiment on HS 578T breast, 51.5%; with NCI/ADR-RES ovarian it was 74.6%.

For `COc1cccc(/C=C2\COc3ccc(-c4ccccc4)cc3C2=O)c1`, the growth in the experiment with RPMI-8226 leukemia was -31.4% (active); in the experiment with OVCAR-8 ovarian, 3.02% (active); in the experiment on OVCAR-5 ovarian it was 49.6%; in the experiment on OVCAR-4 ovarian, 65.2%; with SK-OV-3 ovarian, 74.3%; in the experiment with IGROV1 ovarian it was 4.34% (active). Besides, the growth in the experiment on OVCAR-3 ovarian is -44% (active); with HS 578T breast, -9.75% (active); in the experiment on NCI/ADR-RES ovarian, 5.38% (active).

These data come from PubChem BioAssay (NCI).
